Bioassay records: PubChem, National Center for Advancing Translational Sciences (NCATS)
The list is not random: actives were taken first. Their share in the collection is about 12%.
Cycloheximide cs – counter-screen hit for Shiga toxin inhibitors, cycloheximide | cell reporter, cycloheximide protein synthesis inhibition counterscreen | max response, % | actives 12% (n = 300,000) | AID 2314; in the data active = max response mostly above about 13%, no sharp cut-off; inactive = mostly below about 14%; note: read at 38.3 µM for the half of the compounds with a filed dose
FMDV antiviral – blocks foot and mouth disease virus | FMDV antiviral cell-based qHTS | Potency, µM (titrated, usually from 57.9 µM), most hits filed as inhibitors | actives 1.2% (n = 410,000) | AID 1159524; calls by dose curve; tested in HEK293T cells; note: read-out not given here; nearly all actives have a fitted effect of over 45% in size
Shiga toxin inh – inhibitors of Shiga toxin in Vero cells | Vero cells, Shiga toxin protein synthesis inhibition reporter | inhibition, % at 38.7 µM | actives 9.2% (n = 290,000) | AID 2315; in the data active = inhibition mostly above about 28%, no sharp cut-off; inactive = mostly below about 43%
Sm TGR block – inhibitors of Schistosoma mansoni thioredoxin glutathione reductase; Q962Y6; purified TGR, DTNB reduction, TNB absorbance 405 nm; Potency, µM (series often up to 114 µM), hits mostly inhibitors; actives 3% (n = 360,000); active = well fitted inhibition curve with a large enough effect; inconclusive = small, poorly fitted or top-dose-only effect; inactive = no such curve, though single readings can be large or run the other way; note: nearly all actives have a fitted effect of over 60% in size
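First, TGR (20 nM dispensed) and NADPH were mixed with compound. Second, a 15 min room-temperature incubation followed. Third, further NADPH and then DTNB were added to start the reaction. Finally, TNB absorbance was monitored kinetically.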
Numbers stand for hits; n = inactive; u = inconclusive; x = no result shown; ! = not confirmed by another sample; [ ] = remark or other dose.

SMILES	Cycloheximide cs	FMDV antiviral	Shiga toxin inh	Sm TGR block
Cc1ccc(NC(=O)Nc2nnc(Cc3ccc([N+](=O)[O-])cc3)s2)cc1	50.0	n	77.2	n
N#Cc1cnc2cc(-c3ccccc3)nn2c1N	18	n	n	n
CCOC(=O)c1oc2c(c1C)/C(=N/O)CCC2	41	n	66	n
Cc1ncc(CO)c2c1Oc1nc(-c3ccccc3)nc(SCC(=O)N3CCCCC3)c1C2	n	n	n	32µM!
Cc1ccc(NC(=O)C2CCN(c3nc(-c4ccc(C(C)C)cc4)no3)CC2)c(Cl)c1	x	u	x	n
CCc1cc2c(cc3c(=O)n(CC(=O)NC4CCC(C)CC4)ncn32)s1 (stereo not given)	x	n	x	n
O=C(NCCCCCCNC(=O)c1cccs1)c1cccs1	n	n	n	n
COC(=O)NNC(=O)c1ccc(Cl)cc1Cl	n	n	n	n
CC(C)c1ccc2occ(CC(=O)Nc3ccccc3Cl)c2c1	x	n	x	n
Cc1nc2nc(-c3ccc(Cl)cc3)cn2nc1C	38	u	93	n
CCC(=O)Nc1cccc(-c2nnc(-c3cccc(NC(=O)CC)c3)o2)c1	n	x	n	n
Cc1ccc(Cl)cc1NC(=O)c1ccc2snnc2c1	x	n	x	n
Cc1ccc(/C(O)=C2/C(=O)C(=O)N(CCCn3ccnc3)C2c2cccnc2)cc1 (stereo not given)	x	n	x	x
COc1ccccc1Nc1nnc(SCC2CCCCO2)s1 (stereo not given)	26	n	n	n
CCOC(=O)c1cc2nc(-c3ccccc3)cc(C)n2n1	n	n	x	n
CC(C)C[C@H](N)c1nnc(S(=O)(=O)Cc2cccc(F)c2)o1	32	n	n	u
COc1ccc(/C=C/C(=O)N2CCC(c3nc4ccccc4o3)CC2)cc1OC	x	n	x	n
CCOC(=O)C1(CC2CCCCO2)CCN(C(=O)Nc2ccccc2)CC1 (stereo not given)	28.7	n	35.5	n
CNC(=O)c1sc(-c2cccs2)nc1C	36	n	n	n
COc1cc(NC(=O)C2CCCN(S(=O)(=O)c3cn(C)cn3)C2)cc(OC)c1 (stereo not given)	x	n	x	n
COc1ccccc1N(C(=O)CCl)c1cn(C(C)=O)c2ccccc12	n	18µM	n	3.2µM
COc1ccccc1C1CN(CCNC(=O)c2sccc2Cl)Cc2ccccc2O1 (stereo not given)	x	n	x	x
COC(=O)c1ccc(C2/C(=C(/O)c3ccc(Cl)cc3)C(=O)C(=O)N2C2CCS(=O)(=O)C2)cc1 (stereo not given)	n	u	n	n
CCOc1cc(/C=N\NC(=O)c2ccc(NC(=O)C(C)(C)C)cc2)ccc1OC(=O)c1cccc(C)c1	n	8.9µM	n	n
Cc1ccc(C2C=NN(c3ccccc3)C2=O)cc1 (stereo not given)	18	n	29	n
SMILES	Cycloheximide cs	FMDV antiviral	Shiga toxin inh	Sm TGR block
CCOC(=O)c1cnc(SCc2nc(N)nc(Nc3ccccc3)n2)nc1N	n	u	n	n
CC(C)(C)NC(=O)COc1ccc(-c2ccccc2)cc1	29.9	n	86.3	n
O=C(Cn1nnc2ccccc21)c1ccc(Br)cc1	35	n	48	n
Cc1c(C(=O)NCCN2CCC(c3ccccc3)CC2)cnn1-c1nccc(-c2cccs2)n1	x	n	x	x
O=C(NC1CC1)C1=C[C@@H](c2ccc(Br)cc2)C[C@@H](OCc2ccc(CO)cc2)O1	n	n	n	n
N#C/C(=C(/O)c1cc2ccccc2o1)c1nc2ccccc2s1	n	n	n	n
Cc1ccc(NC(=O)c2cc(-c3ccco3)nc3ccccc23)cc1S(=O)(=O)N1CCOCC1	n	n	n	45µM
COc1ccc(/C=N/Nc2nc(N)cc(Cl)n2)cc1OC	21	n	n	x
COc1ccc(Cn2c(=O)c3cccnc3n(CC(=O)Nc3c(C)cc(C)cc3C)c2=O)cc1	x	n	x	n
O=C(Nc1ccncc1)c1sc2ccccc2c1Cl	26	n	72	n
Cc1cc2c(s1)c1cnn(Cc3ccc(F)cc3)c(=O)c1n2C	n	x	n	x
COCCNc1nc(-c2ccccc2CN(C)C)nc2ccccc12	x	n	x	x
O=C(NC1CC1)c1sc2cc([N+](=O)[O-])ccc2c1Cl	27	n	n	n
CC(C)Oc1ccc(-c2nc3c(C#N)c[nH]n3c2NC2CCCCC2)cc1	x	n	x	n
CC(C)NC(=O)c1cc(-c2cccs2)on1	30.6	n	56.6	n
Cc1cc(S(=O)(=O)Nc2ccc(-c3ccc(N4CCCCC4)nn3)cc2)c(C)cc1Cl	x	n	x	n
Cc1cc(Nc2sc(C(=O)c3ccc(F)cc3)c(N)c2C(=O)Nc2ccc(F)cc2)ccc1Cl	x	10µM	x	n
COc1ccc(CNC(=O)C(c2cccs2)N(Cc2ccco2)C(=O)Cc2cccs2)cc1 (stereo not given)	n	n	n	28µM
O=C([C@@H]1C[C@@H](Sc2nc3ccccc3[nH]2)CN1Cc1ccc(C(F)(F)F)cc1)N1CCN(c2ccccc2F)CC1	x	n	x	x
O=C(N/N=C/c1ccc2ncccc2c1)c1cc(-c2cccs2)nc2ccccc12	n	n	n	n
Cc1cc(C)c2c(=O)cc(C(=O)NCCc3ccc(S(N)(=O)=O)cc3)oc2c1	x	n	x	n
Cc1c2cnn(CC(=O)O)c(=O)c2c(C)n1Cc1ccccc1	n	n	n	n
Cc1cc(C(=O)NC(C)CCc2ccccc2)ccc1[N+](=O)[O-] (stereo not given)	18	n	x	n
O=C1CS(=O)(=O)C2(C(=O)N(Cc3ccccc3)c3ccccc32)N1c1ccccc1 (stereo not given)	x	n	x	n
NC(=O)c1nn(-c2ccc(Cl)cc2Cl)c(=O)cc1O	n	n	n	n
SMILES	Cycloheximide cs	FMDV antiviral	Shiga toxin inh	Sm TGR block
COc1cc(/C=C2\CCc3ccccc3C2=O)cc(OC)c1OC	18	n	32	n
O=C(NC1CCCC1)C(c1ccncc1)N(Cc1ccccc1)C(=O)c1ccc(-c2ccccc2)[nH]1 (stereo not given)	13	n	n	u
Brc1c(CSc2nnc(-c3ccco3)o2)nc2ccccn12	22	n	n	n[11.4 µM]
CC1=NN(C(=O)c2ccc(Br)cc2)C(O)(C(F)(F)OC(F)(F)F)C1 (stereo not given)	17	u	n	n
CC(C)c1ccccc1OCC(=O)Nc1ccc2[nH]ncc2c1	n	n	n	n
O=C(Nc1cccc(C(F)(F)F)c1)c1c(O)c2ccccc2[nH]c1=O	n	n	n	n
O=C(Nc1cc(Cl)ccc1-n1cncn1)c1ccc([N+](=O)[O-])s1	18.8	n	n	u
O=C(CCN1CCN(c2ccccc2F)CC1)Nc1ccc(F)cc1	n	n	x	u
O=C(NCc1ccccc1)C1CCN(S(=O)(=O)c2ccc3c(c2)CCCN3C(=O)C2CCC2)CC1	x	n	x	n
C/C(=N\NC(=O)c1cc(-c2ccc(C)s2)nc2ccccc12)c1cccnc1	22	n	n	n
O=C(NCC(=O)N1CCN(c2ccccc2O)CC1)c1ccccc1	44	n	77	n
O=C(CN1CCCC1)Nc1ccc(Br)cc1[N+](=O)[O-]	27.3	n	x	n
Cc1ccc(C2(COC(=O)C(C)C)CO2)c(OC(=O)C(C)C)c1 (stereo not given)	10.3	n	n	n
COCCn1c(SCC(=O)NCCc2ccccc2)nnc1-c1ccco1	n	n	n	u
O=C1CC(Sc2ccc(Cl)cc2)C(=O)N1c1ccc2c(c1)OCCO2 (stereo not given)	n	n	n	3.98µM
S=c1[nH]nc(-c2ccccc2)n1/N=C/C=C/c1ccco1	n	n	n	u
O=C(COc1ccccc1)N1CCc2ccccc21	31	n	76	n
